Results published in ChEMBL document CHEMBL1961873, “Compounds: GSK PKIS; Assays: Nanosyn kinase panel” (2012).

Key:
[1] = biological target: High affinity nerve growth factor receptor (Homo sapiens) (UniProt P04629); details: at 1 µM;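 also: each value is the mean percent inhibition of TRKA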
[2] = biological target: BDNF/NT-3 growth factors receptor (Homo sapiens) (UniProt Q16620); details: at 0.1 µM
[3] = biological target: BDNF/NT-3 growth factors receptor (Homo sapiens) (UniProt Q16620); details: at 1 µM
[4] = biological target: NT-3 growth factor receptor (Homo sapiens) (UniProt Q16288); details: at 0.1 µM
[5] = biological target: NT-3 growth factor receptor (Homo sapiens) (UniProt Q16288); details: at 1 µM
[6] = biological target: T1, Tyrosine-protein kinase TXK (Homo sapiens) (UniProt P42681); details: at 0.1 µM
T1 sequence (whole entry): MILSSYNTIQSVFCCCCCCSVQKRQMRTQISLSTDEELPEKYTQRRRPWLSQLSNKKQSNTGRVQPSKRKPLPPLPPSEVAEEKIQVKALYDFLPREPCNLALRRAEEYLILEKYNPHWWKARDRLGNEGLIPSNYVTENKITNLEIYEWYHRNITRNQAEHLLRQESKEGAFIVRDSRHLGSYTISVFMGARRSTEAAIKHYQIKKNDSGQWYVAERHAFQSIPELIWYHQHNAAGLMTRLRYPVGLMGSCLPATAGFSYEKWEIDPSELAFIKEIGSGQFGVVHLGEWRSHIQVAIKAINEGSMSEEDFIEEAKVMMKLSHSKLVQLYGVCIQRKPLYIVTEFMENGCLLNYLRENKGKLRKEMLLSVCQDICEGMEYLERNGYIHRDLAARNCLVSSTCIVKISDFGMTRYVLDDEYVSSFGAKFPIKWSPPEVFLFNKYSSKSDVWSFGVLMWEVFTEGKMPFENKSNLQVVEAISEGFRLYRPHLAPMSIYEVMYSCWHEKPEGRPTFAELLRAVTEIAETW

[7] = biological target: T1, Tyrosine-protein kinase TXK (Homo sapiens); details: at 1 µM
[8] = biological target: Non-receptor tyrosine-protein kinase TYK2 (Homo sapiens) (UniProt P29597); details: at 0.1 µM;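 also: each value is a mean of the inhibition readings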
[9] = biological target: T2, Dual specificity protein kinase TTK (Homo sapiens) (UniProt P33981); details: at 1 µM;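 also: reported figures are mean TTK inhibition at 1 µM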
T2 sequence (whole entry): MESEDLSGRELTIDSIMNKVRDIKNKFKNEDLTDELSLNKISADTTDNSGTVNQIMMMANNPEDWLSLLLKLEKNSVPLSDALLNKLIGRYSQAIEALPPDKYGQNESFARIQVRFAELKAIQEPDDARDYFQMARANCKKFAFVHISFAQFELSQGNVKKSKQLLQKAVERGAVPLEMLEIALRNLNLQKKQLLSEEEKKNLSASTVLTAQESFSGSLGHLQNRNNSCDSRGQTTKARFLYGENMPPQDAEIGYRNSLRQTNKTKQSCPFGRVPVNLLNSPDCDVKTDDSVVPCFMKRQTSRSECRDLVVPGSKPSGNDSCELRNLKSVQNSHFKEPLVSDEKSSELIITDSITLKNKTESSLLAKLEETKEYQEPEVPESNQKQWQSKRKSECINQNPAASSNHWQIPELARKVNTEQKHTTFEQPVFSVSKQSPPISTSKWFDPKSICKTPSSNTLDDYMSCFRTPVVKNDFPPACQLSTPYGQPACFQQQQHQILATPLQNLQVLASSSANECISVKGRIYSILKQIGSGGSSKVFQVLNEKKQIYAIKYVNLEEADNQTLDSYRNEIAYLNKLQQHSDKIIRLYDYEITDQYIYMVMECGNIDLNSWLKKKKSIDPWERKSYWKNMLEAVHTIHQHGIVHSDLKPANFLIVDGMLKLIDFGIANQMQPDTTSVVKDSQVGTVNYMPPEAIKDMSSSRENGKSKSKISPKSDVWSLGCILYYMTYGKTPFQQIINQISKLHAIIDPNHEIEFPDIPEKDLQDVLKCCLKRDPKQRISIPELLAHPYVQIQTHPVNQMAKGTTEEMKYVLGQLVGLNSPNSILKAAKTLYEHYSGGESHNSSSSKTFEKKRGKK

[10] = biological target: T3, Aurora kinase A (Homo sapiens) (UniProt O14965); details: at 0.1 µM
T3 sequence (whole entry): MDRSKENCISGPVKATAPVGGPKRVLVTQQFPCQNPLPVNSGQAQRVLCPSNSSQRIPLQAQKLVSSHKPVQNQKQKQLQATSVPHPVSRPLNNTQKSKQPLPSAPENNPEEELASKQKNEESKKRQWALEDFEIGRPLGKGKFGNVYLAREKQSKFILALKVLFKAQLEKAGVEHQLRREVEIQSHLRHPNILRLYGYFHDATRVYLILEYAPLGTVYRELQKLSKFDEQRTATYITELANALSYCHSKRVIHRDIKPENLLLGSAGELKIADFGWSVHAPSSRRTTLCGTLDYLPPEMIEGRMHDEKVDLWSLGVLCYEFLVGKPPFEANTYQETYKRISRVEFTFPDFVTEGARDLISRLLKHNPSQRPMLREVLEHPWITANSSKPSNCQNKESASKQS

[11] = biological target: T3, Aurora kinase A (Homo sapiens); details: at 1 µM
[12] = biological target: Aurora kinase B (Homo sapiens) (UniProt Q96GD4); details: at 0.1 µM
[13] = biological target: Aurora kinase B (Homo sapiens) (UniProt Q96GD4); details: at 1 µM
[14] = biological target: T4, Aurora kinase C (Homo sapiens) (UniProt Q9UQB9); details: at 0.1 µM
T4 sequence (whole entry): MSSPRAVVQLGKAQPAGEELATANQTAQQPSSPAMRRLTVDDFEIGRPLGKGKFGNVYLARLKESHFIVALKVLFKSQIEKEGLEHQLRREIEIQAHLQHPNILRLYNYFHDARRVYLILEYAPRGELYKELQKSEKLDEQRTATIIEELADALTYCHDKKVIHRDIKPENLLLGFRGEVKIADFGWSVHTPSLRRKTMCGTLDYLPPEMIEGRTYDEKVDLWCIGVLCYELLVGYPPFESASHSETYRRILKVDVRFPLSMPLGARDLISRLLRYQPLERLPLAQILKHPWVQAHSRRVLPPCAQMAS

[15] = biological target: T4, Aurora kinase C (Homo sapiens); details: at 1 µM
[16] = biological target: Serine/threonine-protein kinase 10 (Homo sapiens) (UniProt O94804); details: at 0.1 µM
[17] = biological target: Serine/threonine-protein kinase 10 (Homo sapiens) (UniProt O94804); details: at 1 µM
[18] = biological target: T5, Mitogen-activated protein kinase kinase kinase kinase 2 (Homo sapiens) (UniProt Q12851); details: at 0.1 µM
T5 sequence (whole entry): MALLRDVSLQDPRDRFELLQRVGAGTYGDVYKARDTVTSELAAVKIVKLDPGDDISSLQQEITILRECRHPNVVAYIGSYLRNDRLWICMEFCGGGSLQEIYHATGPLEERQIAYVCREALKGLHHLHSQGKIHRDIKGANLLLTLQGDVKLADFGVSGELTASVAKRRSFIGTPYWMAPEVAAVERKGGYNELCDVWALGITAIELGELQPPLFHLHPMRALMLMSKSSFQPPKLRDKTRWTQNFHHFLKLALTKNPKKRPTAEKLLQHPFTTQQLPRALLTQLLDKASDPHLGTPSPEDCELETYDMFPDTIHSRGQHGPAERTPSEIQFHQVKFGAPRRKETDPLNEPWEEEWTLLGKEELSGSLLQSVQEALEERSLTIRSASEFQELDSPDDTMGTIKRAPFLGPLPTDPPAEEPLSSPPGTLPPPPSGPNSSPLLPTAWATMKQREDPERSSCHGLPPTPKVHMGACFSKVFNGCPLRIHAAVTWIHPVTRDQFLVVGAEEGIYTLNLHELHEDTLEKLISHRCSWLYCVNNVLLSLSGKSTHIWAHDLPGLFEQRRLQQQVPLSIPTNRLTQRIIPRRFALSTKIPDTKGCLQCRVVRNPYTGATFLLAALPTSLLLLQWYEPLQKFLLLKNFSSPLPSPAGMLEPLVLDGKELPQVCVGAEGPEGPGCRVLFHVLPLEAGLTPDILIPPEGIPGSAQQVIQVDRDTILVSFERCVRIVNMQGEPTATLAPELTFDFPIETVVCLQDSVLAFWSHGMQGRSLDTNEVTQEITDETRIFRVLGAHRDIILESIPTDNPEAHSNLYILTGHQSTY

[19] = biological target: T5, Mitogen-activated protein kinase kinase kinase kinase 2 (Homo sapiens); details: at 1 µM
[20] = biological target: Mitogen-activated protein kinase kinase kinase kinase 4 (Homo sapiens) (UniProt O95819); details: at 0.1 µM
Mitogen-activated protein kinase kinase kinase kinase 4 (Homo sapiens), sequence (O95819 2-1239 limits assumed): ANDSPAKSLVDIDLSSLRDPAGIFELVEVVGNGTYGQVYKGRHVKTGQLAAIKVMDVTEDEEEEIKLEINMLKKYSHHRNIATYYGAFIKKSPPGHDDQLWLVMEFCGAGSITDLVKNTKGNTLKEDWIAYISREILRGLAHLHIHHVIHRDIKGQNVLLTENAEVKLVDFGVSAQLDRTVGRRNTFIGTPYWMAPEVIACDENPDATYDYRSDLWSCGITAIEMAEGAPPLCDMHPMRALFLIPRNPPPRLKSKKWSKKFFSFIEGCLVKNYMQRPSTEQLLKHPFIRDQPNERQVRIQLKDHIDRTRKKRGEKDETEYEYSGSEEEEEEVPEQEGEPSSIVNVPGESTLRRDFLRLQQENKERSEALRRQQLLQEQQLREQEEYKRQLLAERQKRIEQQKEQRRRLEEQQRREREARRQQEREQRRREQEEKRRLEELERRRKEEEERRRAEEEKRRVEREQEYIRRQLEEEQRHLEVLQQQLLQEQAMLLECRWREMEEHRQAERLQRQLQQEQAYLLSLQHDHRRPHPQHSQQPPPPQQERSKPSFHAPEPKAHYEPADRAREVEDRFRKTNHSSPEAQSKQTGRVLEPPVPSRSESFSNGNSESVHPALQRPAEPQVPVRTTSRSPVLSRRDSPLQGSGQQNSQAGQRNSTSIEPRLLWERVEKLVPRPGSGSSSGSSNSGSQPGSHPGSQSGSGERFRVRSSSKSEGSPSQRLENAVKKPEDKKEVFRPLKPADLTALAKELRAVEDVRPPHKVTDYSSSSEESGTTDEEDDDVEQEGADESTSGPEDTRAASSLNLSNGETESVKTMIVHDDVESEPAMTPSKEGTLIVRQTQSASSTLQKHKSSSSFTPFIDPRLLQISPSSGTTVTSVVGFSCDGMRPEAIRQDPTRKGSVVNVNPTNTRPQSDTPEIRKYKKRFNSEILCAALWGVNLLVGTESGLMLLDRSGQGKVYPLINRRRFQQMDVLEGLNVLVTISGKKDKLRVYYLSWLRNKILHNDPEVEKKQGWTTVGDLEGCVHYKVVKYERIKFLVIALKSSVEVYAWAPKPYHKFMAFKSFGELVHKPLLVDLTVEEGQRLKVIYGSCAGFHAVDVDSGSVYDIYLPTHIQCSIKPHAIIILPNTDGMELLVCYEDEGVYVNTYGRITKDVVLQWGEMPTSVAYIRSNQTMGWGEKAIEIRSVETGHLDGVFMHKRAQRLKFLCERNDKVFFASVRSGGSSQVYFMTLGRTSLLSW

BDNF/NT-3 growth factors receptor (Homo sapiens), sequence (Q16620 32-822 limits assumed): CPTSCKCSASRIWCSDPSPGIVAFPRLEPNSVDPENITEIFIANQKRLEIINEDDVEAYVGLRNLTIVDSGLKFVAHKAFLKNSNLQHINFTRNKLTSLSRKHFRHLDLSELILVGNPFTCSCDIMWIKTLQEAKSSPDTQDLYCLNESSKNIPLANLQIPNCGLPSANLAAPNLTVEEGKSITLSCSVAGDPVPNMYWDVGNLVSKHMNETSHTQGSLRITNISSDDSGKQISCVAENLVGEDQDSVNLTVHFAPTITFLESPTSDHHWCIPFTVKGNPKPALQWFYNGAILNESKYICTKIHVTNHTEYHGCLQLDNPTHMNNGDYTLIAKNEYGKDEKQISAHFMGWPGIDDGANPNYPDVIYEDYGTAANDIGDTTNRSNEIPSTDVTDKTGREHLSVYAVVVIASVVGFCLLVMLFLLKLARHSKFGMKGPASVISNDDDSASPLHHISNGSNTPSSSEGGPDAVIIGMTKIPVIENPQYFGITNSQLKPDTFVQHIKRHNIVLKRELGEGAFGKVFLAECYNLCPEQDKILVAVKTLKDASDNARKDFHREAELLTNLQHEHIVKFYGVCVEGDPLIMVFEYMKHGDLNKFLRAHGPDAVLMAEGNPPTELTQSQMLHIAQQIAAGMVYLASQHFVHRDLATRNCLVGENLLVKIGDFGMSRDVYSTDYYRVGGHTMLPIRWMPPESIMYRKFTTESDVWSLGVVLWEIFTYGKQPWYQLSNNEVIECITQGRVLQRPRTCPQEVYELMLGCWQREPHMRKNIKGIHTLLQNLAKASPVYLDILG
High affinity nerve growth factor receptor (Homo sapiens), sequence (P04629 33-796 limits assumed): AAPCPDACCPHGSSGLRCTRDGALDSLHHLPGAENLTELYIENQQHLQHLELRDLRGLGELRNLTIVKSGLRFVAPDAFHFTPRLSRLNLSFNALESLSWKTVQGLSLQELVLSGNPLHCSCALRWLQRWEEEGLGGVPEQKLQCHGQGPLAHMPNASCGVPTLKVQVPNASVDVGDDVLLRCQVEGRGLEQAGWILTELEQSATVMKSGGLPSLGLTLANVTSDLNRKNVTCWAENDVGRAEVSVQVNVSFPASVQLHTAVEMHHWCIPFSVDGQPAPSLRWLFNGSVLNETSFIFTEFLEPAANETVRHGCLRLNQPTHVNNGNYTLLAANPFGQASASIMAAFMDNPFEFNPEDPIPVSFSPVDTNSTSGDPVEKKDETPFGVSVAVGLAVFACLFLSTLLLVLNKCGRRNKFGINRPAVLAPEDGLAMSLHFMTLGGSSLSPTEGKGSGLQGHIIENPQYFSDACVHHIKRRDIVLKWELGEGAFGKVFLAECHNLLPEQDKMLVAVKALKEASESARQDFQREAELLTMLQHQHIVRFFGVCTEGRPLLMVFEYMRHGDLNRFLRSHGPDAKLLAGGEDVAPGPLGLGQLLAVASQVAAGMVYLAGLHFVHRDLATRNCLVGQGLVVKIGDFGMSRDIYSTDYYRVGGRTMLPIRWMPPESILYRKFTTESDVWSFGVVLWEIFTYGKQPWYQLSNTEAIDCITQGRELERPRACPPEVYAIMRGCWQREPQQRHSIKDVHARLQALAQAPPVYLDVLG
Non-receptor tyrosine-protein kinase TYK2 (Homo sapiens), sequence (P29597 whole entry): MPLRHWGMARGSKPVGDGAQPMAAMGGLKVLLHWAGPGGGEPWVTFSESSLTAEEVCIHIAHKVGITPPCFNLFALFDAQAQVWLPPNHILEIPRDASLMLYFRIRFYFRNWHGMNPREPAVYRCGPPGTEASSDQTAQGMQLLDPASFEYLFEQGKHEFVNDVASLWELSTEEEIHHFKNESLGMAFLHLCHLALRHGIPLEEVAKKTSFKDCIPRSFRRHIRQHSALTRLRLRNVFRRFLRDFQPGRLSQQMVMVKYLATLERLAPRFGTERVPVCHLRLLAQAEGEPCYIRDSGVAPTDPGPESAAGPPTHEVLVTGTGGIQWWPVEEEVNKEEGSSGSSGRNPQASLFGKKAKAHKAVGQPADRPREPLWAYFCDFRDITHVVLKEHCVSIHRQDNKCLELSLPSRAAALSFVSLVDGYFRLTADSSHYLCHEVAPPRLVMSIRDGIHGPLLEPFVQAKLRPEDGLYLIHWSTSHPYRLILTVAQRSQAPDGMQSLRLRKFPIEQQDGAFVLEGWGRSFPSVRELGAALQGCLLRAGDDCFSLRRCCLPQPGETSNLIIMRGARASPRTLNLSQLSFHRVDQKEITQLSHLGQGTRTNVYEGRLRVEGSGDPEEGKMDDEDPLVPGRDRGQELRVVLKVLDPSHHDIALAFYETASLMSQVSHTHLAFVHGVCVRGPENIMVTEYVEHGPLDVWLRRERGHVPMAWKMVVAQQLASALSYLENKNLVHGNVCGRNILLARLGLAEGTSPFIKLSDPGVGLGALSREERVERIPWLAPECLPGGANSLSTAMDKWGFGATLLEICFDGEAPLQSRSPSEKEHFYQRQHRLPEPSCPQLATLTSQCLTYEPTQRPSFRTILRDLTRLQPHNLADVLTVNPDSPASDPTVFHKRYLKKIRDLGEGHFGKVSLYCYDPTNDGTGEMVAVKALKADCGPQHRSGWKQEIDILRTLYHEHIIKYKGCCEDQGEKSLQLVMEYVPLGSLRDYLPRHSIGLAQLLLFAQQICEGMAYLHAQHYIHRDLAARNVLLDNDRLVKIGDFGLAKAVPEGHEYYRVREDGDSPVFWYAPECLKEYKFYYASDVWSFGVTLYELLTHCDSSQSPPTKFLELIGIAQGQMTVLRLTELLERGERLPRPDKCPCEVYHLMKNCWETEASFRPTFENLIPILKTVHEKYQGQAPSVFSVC
NT-3 growth factor receptor (Homo sapiens), sequence (Q16288 32-839 limits assumed): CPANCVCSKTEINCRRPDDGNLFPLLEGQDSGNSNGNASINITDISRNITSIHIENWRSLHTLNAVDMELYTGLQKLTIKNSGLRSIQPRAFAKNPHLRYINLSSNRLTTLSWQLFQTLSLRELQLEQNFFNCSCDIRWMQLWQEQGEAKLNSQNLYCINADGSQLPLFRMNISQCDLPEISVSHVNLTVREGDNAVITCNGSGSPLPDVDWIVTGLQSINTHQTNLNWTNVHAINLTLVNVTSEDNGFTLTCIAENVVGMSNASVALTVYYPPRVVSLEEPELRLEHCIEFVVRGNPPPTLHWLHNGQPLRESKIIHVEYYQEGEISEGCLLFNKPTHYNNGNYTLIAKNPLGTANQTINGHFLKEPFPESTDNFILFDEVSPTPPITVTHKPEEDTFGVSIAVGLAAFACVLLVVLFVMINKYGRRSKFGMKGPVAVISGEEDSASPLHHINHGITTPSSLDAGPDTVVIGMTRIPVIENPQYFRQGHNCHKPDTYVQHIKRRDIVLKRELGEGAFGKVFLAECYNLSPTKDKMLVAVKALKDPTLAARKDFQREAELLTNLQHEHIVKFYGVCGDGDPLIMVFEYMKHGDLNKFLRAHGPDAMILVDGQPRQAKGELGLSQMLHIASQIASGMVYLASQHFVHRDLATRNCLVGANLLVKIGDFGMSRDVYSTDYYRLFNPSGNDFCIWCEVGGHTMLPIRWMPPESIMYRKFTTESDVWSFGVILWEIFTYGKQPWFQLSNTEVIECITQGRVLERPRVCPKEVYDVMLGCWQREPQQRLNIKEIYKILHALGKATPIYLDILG

Row | Structure (SMILES) | inhibition [1] [%] | inhibition [2] [%] | inhibition [3] [%] | inhibition [4] [%] | inhibition [5] [%] | inhibition [6] [%] | inhibition [7] [%] | inhibition [8] [%] | inhibition [9] [%] | inhibition [10] [%] | inhibition [11] [%] | inhibition [12] [%] | inhibition [13] [%] | inhibition [14] [%] | inhibition [15] [%] | inhibition [16] [%] | inhibition [17] [%] | inhibition [18] [%] | inhibition [19] [%] | inhibition [20] [%]
1 | CCn1c(-c2nonc2N)nc2cncc(C(=O)N3CCNCC3)c21 | 4.86 | 3.21 | 4.35 | 3.96 | 4.33 | 7.08 | 5.49 | -1.93 | 12.5 | 5.21 | 2.9 | 3.66 | 4.51 | -0.51 | 1.12 | 10.8 | 8.24 | 1.51 | 2.14 | 3.11
2 | c1cnn2ncc(-c3ccnc(Nc4ccc5c(c4)OCCO5)n3)c2c1 | 9.5 | 5.33 | 18.1 | 5.54 | 21.3 | 4.21 | 17.6 | -1.73 | 35 | 9.49 | 85.5 | 14.4 | 65.2 | 18.8 | 96.8 | 5.98 | 23.8 | 13.6 | 56.5 | 11.3
3 | Fc1cccc(COc2ccc(Nc3ncnc4cc(-c5ccc[nH]5)sc34)cc2Cl)c1 | 2.72 | 2.62 | 0.88 | 2.48 | 2.41 | 2.95 | 9.57 | -1 | 10.7 | -2.74 | 7.53 | 0.54 | 13.2 | -2.76 | -2.08 | 2.11 | 11.9 | 0.55 | 4.58 | 5.64
4 | COc1ccccc1Nc1ncc(-c2ccccc2)o1 | 4.51 | 4.57 | 8.84 | 4.02 | 9.48 | 0.91 | 6.86 | -6.02 | 11.9 | 4.71 | 8.83 | 4.39 | 11.1 | 3.63 | 12.5 | 8.13 | 8.47 | -0.05 | 4.63 | 6.79
5 | CC1=C(C(=O)Nc2ccc3[nH]ncc3c2)C(c2ccc(Cl)c(Cl)c2)CC(=O)N1 (stereo not given) | 0.57 | 1.67 | -0.28 | 2.34 | 1.92 | 1.64 | 0.6 | 0.3 | 7.89 | 9.43 | 70.2 | 1.32 | 19.5 | 3.19 | 28.2 | 3.78 | 5.17 | -1.16 | 1.61 | 2.18
6 | CCN1CCC(CC(=O)Nc2n[nH]c3nc(-c4cccs4)c(Br)cc23)CC1 | 0.88 | -0.35 | -1.99 | -0.62 | 0.26 | -1.07 | -3.55 | -2.72 | -0.41 | -2.72 | 0.27 | -0.51 | 3.7 | -1.4 | -3.08 | -1.57 | 1.93 | 0.32 | 2.2 | 0.23
7 | COc1cc2ncn(-c3cc(OCc4ccccc4Cl)c(C(N)=O)s3)c2cc1OC | 2.92 | 2.11 | 13.7 | 3.13 | 20.4 | 2.99 | 13.2 | 2.29 | 0.54 | 1.9 | 23.5 | 4.78 | 29.9 | 2.35 | 40.5 | 67.3 | 99 | 7 | 30.8 | 13.9
